± gives the standard deviation of the averaged measurements.

The subject of this assay is AEK1 (Tb927.3.2440). As to the kind of experiment: percent reduction in TR-FRET probe signal relative to DMSO control; higher = stronger displacement of ATP-site probe (binding). To be noted: 1 µM; incubation time 1 h. (In general: TR-FRET usually uses a lanthanide donor and a delayed reading to cut background.)
In the case of `Cc1ccc(NC(=O)c2cccc(N(C)C)c2)cc1NC(=O)c1ccc(O)cc1`, the “percent reduction in TR-FRET probe signal” value (shortened to “percent reduction”) was -8.68 ± 4%.

Take `C[C@H](Nc1ncnc2nc[nH]c12)c1cc2cccc(Cl)c2c(=O)n1-c1ccccc1`: the “percent reduction” value was -9.85 ± 5.9%.

Regarding `CN1CC[C@H](c2c(O)cc(O)c3c(=O)cc(-c4ccccc4Cl)oc23)[C@H](O)C1.Cl` [Flavopiridol HCl], the “percent reduction” value was -6.15 ± 9.4%.

For `O=C(Nc1cc(C(F)(F)F)cc(C(F)(F)F)c1)c1cc(Cl)ccc1O`, the “percent reduction” value amounted to 8.68 ± 3.7%.

In the case of `CC(C)CC(=O)Nc1n[nH]c2c1CN(C(=O)C1CCN(C)CC1)C2(C)C`, the “percent reduction” value was -0.07 ± 7.6%.

As to `Cc1ccc2nc(NCCN)c3ncc(C)n3c2c1`, the “percent reduction” value was -7.43 ± 3.5%.

Regarding `CS(=O)(=O)N1CCN(Cc2cc3nc(-c4cccc5[nH]ncc45)nc(N4CCOCC4)c3s2)CC1`, the “percent reduction” value was 4.23 ± 8.1%.

For the molecule `CC1(C)CNc2cc(NC(=O)c3cccnc3NCc3ccncc3)ccc21.O=P(O)(O)O.O=P(O)(O)O` [Motesanib Diphosphate (AMG-706)], the “percent reduction” value was determined as 2.79 ± 7.6%.

For the molecule `CC(C)[C@H](CO)Nc1nc(Nc2cccc(Cl)c2)c2ncn(C(C)C)c2n1` [Purvalanol A], the “percent reduction” value worked out at 4.44 ± 18%.

Regarding `Nc1nc(N)c2nc(-c3cccc(O)c3)c(-c3cccc(O)c3)nc2n1`, the “percent reduction” value is 19.3 ± 26%.

Turning to `C[C@@H]1COCCN1c1cc(C2(S(C)(=O)=O)CC2)nc(-c2cccc3[nH]ccc23)n1`, the “percent reduction” value turned out to be 0.253 ± 7.1%.

In the case of `O=C(Nc1nc2cccc(-c3ccc(CN4CCS(=O)(=O)CC4)cc3)n2n1)C1CC1` [Filgotinib (GLPG0634)], the “percent reduction” value is 9.11 ± 14%.

Consider `CN([C@@H](Cc1ccc(OS(=O)(=O)c2cccc3cnccc23)cc1)C(=O)N1CCN(c2ccccc2)CC1)S(=O)(=O)c1cccc2cnccc12`, for which the “percent reduction” value turned out to be 0.31 ± 8.8%.

As to `O=C(NC[C@H](O)CO)c1ccncc1Nc1ccc(I)cc1F`, the “percent reduction” value stood at 8.42 ± 5%.

Regarding `C=CCc1ccc(O)c(-c2ccc(O)c(CC=C)c2)c1` [Honokiol], the “percent reduction” value worked out at 1.65 ± 8.9%.

Consider `CCCNC(=O)Nc1ccc(Oc2ncnc3cc(OC)c(OC)cc23)cc1Cl`, for which the “percent reduction” value is -3.67 ± 12%.

As for `NC(=O)c1ccc(-c2nc(-c3ccc4c(c3)OCCO4)c(-c3ccccn3)[nH]2)cc1`, the “percent reduction” value is -1.5 ± 7.3%.

Take `COc1ncc(-c2cc(-c3ncc(CN4C[C@@H](C)O[C@@H](C)C4)o3)c3cn[nH]c3c2)cc1NS(C)(=O)=O`: the “percent reduction” value is -2.16 ± 6.2%.

Turning to `CC(C)(C)Cn1c(N)nc2ccc(-c3[nH]c(C(C)(C)C)nc3-c3ccc(F)cc3)nc21.CS(=O)(=O)O.CS(=O)(=O)O`, the “percent reduction” value is -14.9 ± 5.8%.

As for `COc1cc(CCc2cc(NC(=O)c3ccc(N4C[C@@H](C)N[C@@H](C)C4)cc3)n[nH]2)cc(OC)c1`, the “percent reduction” value stood at 2.07 ± 10%.

As to `CCOC(=O)c1cnc2ccc(-c3cncc(NS(=O)(=O)c4ccccc4)c3)cn12`, the “percent reduction” value is -3.6 ± 8.8%.

As for `Oc1ccc2ccccc2c1SSc1c(O)ccc2ccccc12`, the “percent reduction” value is -9.34 ± 9%.

`CCn1c(N)c(C(=O)NC)c(=O)c2ccc(C#C[C@@](C)(O)COC)nc21`: the “percent reduction” value came to 10.3 ± 4.8%.

As to `COc1ccc2cc(-c3[nH]c(-c4ccc(S(C)=O)cc4)nc3-c3ccncc3)ccc2c1` (stereo not drawn) [Tie2 kinase inhibitor], the “percent reduction” value was found to be 2.05 ± 9.9%.

As to `CN1CCC(COc2cnc(-c3cccc(Cn4nc(-c5cccc(C#N)c5)ccc4=O)c3)nc2)CC1`, the “percent reduction” value came out at 6 ± 15%.

Consider `COc1cc(F)c(F)c(Nc2ccc(I)cc2F)c1NS(=O)(=O)C1(C[C@H](O)CO)CC1` [Refametinib (RDEA119, Bay 86-9766)], for which the “percent reduction” value was -1.27 ± 14%.

In the case of `CN(c1ncccc1CNc1nc(Nc2ccc3c(c2)CC(=O)N3)ncc1C(F)(F)F)S(C)(=O)=O.O=S(=O)(O)c1ccccc1`, the “percent reduction” value turned out to be 37.1 ± 14%.

In the case of `O=C(NOCC(O)CO)c1cc(Br)c(F)c(F)c1Nc1ccc(I)cc1F` (stereo not drawn), the “percent reduction” value was -4.38 ± 12%.

On to `Cc1c(NC(=O)OC[C@@H]2COCCN2)cn2ncnc(Nc3ccc4c(cnn4Cc4cccc(F)c4)c3)c12`, for which the “percent reduction” value was -10.7 ± 4.8%.

With `CO[C@H]1CC[C@H](N2C(=O)CNc3ncc(-c4ccc(C(C)(C)O)nc4)nc32)CC1`, the “percent reduction” value was -4.45 ± 1.6%.

For `CNCc1ccc(-c2cc(-c3nc(-c4ccc(S(=O)(=O)C(C)C)cc4)cnc3N)on2)cc1`, the “percent reduction” value came to 0.147 ± 8.7%.

Consider `C#Cc1cccc(Nc2ncnc3cc(OCCOC)c(OCCO)cc23)c1.Cl`, for which the “percent reduction” value was -0.453 ± 12%.

As to `Cc1nc(N)sc1-c1ccnc(Nc2ccc(N3CCOCC3)cc2)n1`, the “percent reduction” value worked out at 10.3 ± 6.7%.

Take `O=c1cc(-c2cccc3c2Sc2ccccc2S3)oc(N2CCOCC2)c1`: the “percent reduction” value is -8.85 ± 7.2%.

For the molecule `Cc1ccccc1-n1c(Cn2nc(-c3cccc(O)c3)c3c(N)ncnc32)nc2cccc(C)c2c1=O`, the “percent reduction” value worked out at 1.94 ± 11%.

For `Nc1nc(N)c(N=O)c(OCC2CCCCC2)n1`, the “percent reduction” value was -2.92 ± 9%.

As for `CN1CCN(CCOc2cc(OC3CCOCC3)c3c(Nc4c(Cl)ccc5c4OCO5)ncnc3c2)CC1` [Saracatinib (AZD0530)], the “percent reduction” value was 11.4 ± 13%.

On to `CN(C)C/C=C/C(=O)Nc1cc2c(Nc3ccc(F)c(Cl)c3)ncnc2cc1O[C@H]1CCOC1` [Afatinib (BIBW2992)], for which the “percent reduction” value came to 15.6 ± 31%.

For the origin of these results see the supplement of paper PMC10720658.
